# BAZ2B block: inhibitors of human BAZ2B bromodomain; Potency, µM (doses to about 114 µM), inactives show top-dose activity change, negative = inhibition, most hits filed as inhibitors; AID 504333; 4.4% of 360,000 active; AlphaScreen BAZ2B-H3K14Ac peptide displacement; Q9UIF8; note: % is set by controls: 0 for no effect and ±100 for the full control effect; nearly all actives have a fitted effect of over 60% in size
#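 Protein-peptide AlphaScreen: BAZ2B 50 nM, b-H3K14Ac 50 nM, 1x PBS pH 7.4 + 0.01% Tween-20. Preincubation 30 min RT; cpd 30 min RT (top 110 uM); beads 20 min RT, light-protected.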
# HP1b binding inh: inhibitors of HP1-beta chromodomain binding to methylated histone tails. P83916. AlphaScreen HP1-beta / biotin-H3K9me3 peptide binding. Potency, µM (highest dose often 114 µM), without a hit: top-dose activity change, negative = inhibition, usual class: inhibitors. 0.56% of 390,000 active. AID 540317; note: nearly all actives have a fitted effect of over 70% in size
#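 AlphaScreen: HP1-beta (50 nM) preformed 30 min with biotin-H3(1-18)K9me3 peptide (50 nM) in PBS pH 7.4, 0.01% Tween-20. Compound added for 30 min at RT, then streptavidin donor/nickel chelate acceptor beads (10 ug/mL) for 30 min.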
# L3MBTL1 block: blocks human L3MBTL1. Q9Y468. AlphaScreen L3MBTL1–H3K9me1 peptide binding. Potency, µM (highest dose often 57.1 µM), without a hit: at the highest dose activity, negative = inhibition, hits mostly inhibitors. 0.66% of 230,000 active. AID 485360; note: % is set by controls: 0 for no effect and ±100 for the full control effect; nearly all actives have a fitted effect of over 60% in size
#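 Read-out is AlphaScreen signal from streptavidin donor and nickel chelate acceptor beads (10 ug/mL final each) bridging L3MBTL1 (50 nM) and biotinylated K9-monomethylated H3(1-15) peptide (75 nM), after 30 min compound exposure at room temperature.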
# Sfp inh: blocks B. subtilis Sfp PPTase activity; Q9F4F7; Biochemical Sfp PPTase activity, qHTS; Potency, µM, inactives show largest response in the series, negative = inhibition, usual class: inhibitors; 3.5% of 310,000 active;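 note: the enzyme is Sfp with the accession as filed and its product quenches rhodamine fluorescence; 0% = enzyme reaction without inhibitor and -100% = no enzyme wells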
#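 With Hepes-Na pH 7.6 buffer containing 10 mM MgCl2, Sfp (15 nM) modified BHQ-2-YbbR (12.5 uM) using rhodamine-CoA (5 uM). Two reads 30 minutes apart at 525/598 nm yielded each well's rate.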
# JMJD2A Tudor inh: blocks the human JMJD2A Tudor domain | O75164 | AlphaScreen JMJD2A-Tudor / H3K4me3 peptide binding | Potency, µM (series often up to 114 µM), for the others: at the top dose activity change, negative = inhibition, hits mostly inhibitors | 4.4% of 390,000 active | AID 504339; note: % is set by controls: 0 for no effect and ±100 for the full control effect; nearly all actives have a fitted effect of over 50% in size
# G9a block: inhibitors of human histone lysine methyltransferase G9a | G9a H3K9 monomethylation, AlphaScreen, 2 h | Q96KQ7 | Potency, µM (highest dose often 102 µM), for inactives: at the highest dose activity, negative = inhibition, most hits filed as inhibitors | 8.8% of 350,000 active; note: % is set by controls: 0 for no effect and ±100 for the full control effect; nearly all actives have a fitted effect of over 75% in size
#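 Quantitative HTS format: methyltransferase activity on a biotin-tagged H3K9 peptide is measured by AlphaScreen, using a rabbit anti-monomethyl-H3K9 antibody with streptavidin donor and anti-IgG acceptor beads. Final levels are 20 nM enzyme, 500 nM peptide, 20 uM SAM; 2 h RT.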
# The depositor's hits bear a star; ? = inconclusive; / = not tested or not shown; ! = not active in a repeat; [ ] = dose if it differs, or a comment. Most compounds without a hit are left out; they make up all but 12% or so of the library. Calls come from the whole dose curve; as a rule, active = well fitted curve in the direction sought with a large enough effect; inconclusive = small, poorly fitted or top-dose-only effect, or another doubt; inactive = no such curve, though single readings can be large; an effect the other way counts as inactive or inconclusive. Potency is the fitted concentration of half-maximal effect.
SMILES,BAZ2B block,HP1b binding inh,L3MBTL1 block,Sfp inh,JMJD2A Tudor inh,G9a block
COCCNC(=O)c1onc(CSc2nc3ccccc3[nH]2)c1C(=O)NCCOC,-4%,50%,9%,9%,-13%,/
CC(C)COP(=O)(c1ccc(N(C)C)cc1)C(O)c1ccc(N(C)C)cc1 (stereo not given),-36%,1%,/,10%,?,40µM*
Cc1ccc(S(=O)(=O)N2CCN(C(=O)COC(=O)CNC(=O)c3ccc(Cl)cc3Cl)CC2)c(C)c1,/,-2%,/,/,25µM*,/
Cc1cc2c(s1)c1cnn(Cc3ccc(-n4cncn4)cc3)c(=O)c1n2C,/,/,/,/,-23%,/
CCN(Cc1ccncc1)C(=O)C(CO)c1ccccc1 (stereo not given),-3%,34%,/,18%,-19%,34%[59 µM]
Cc1cc(C2(c3ccc(O)c(C)c3)OC(=O)c3ccccc32)ccc1O,50µM*,-25%,?,-4%,?,?
Cc1ccc(NC(=O)Nc2c(C)n(C)n(-c3ccccc3)c2=O)c(Cl)c1,8%,54%,/,/,-11%,-6%[59 µM]
C=CCN(CC=C)CCOc1cc(C)ccc1[N+](=O)[O-],22µM*,28µM*,-14%,-13%,?,10µM*
Cc1cc(C)cc(OCC(=O)N(Cc2ccccc2)C2CCS(=O)(=O)C2)c1 (stereo not given),10%,9%,/,8%,-10%,-17%
COc1ccc(NC(=O)C2CCCN(S(C)(=O)=O)C2)c(OC)c1 (stereo not given),0%,56%,-5%,10%,-14%,28%
O=C1COc2ccc(-c3csc(NCCc4ccccc4)n3)cc2N1,50µM*,-18%,-15%,-14%,?,40µM*
CC1CCCCN1S(=O)(=O)c1ccc(C(=O)Nc2nnc(C3CC3)o2)cc1 (stereo not given),50µM*,43%,/,18%,-33%,-1%
CCOc1ccc(-c2nn[nH]n2)cc1,?,14%,/,2%,50µM*,-30%[2.33 µM]
CC(=O)Nc1ccc2c(c1)OCCOCCOc1cc(NC(C)=O)ccc1OCCO2,-16%,9%,7%,11%,-14%,50µM*
COc1cccc(CNCCSc2nnnn2C)c1,1%,55%,54%,-7%,-4%,56µM*
c1ccc(-c2csc3ncnc(N4CCc5ccccc5C4)c23)cc1,-27%,60%,0%,-16%,5%,28%[59 µM]
COc1cc(/C=C2\C(=N)N3N=C(N4CCOCC4)SC3=NC2=O)ccc1OC(=O)c1ccccc1,50µM*,-15%,-1%,-26%,?,20µM*
COc1ccc(S(=O)(=O)NCCN2CCOCC2)cc1Br,-7%,24%,/,0%,-2%,/
CCCCN(CCCNC(=S)NCCCc1cnc[nH]1)c1ccc(Br)cn1,/,/,/,/,50µM*,/
NNC(=O)c1sc2cc(C(F)(F)F)cnc2c1-c1cccs1,-10%,43%,-13%,7%,-6%,-18%
COc1ccc(CNC(=O)CN(C(=O)CCC(=O)Nc2ccccn2)c2ccc(C)cc2)cc1,1%,9%,/,4%,56µM*,-14%
O=C(CNC(=O)C1CCCCC1)OCC(=O)c1ccc(-c2ccccc2)cc1,/,18%[57 µM],/,/,4%[57.1 µM],/
COc1ccc(C2C(C(=O)c3ccco3)=C(O)C(=O)N2CC2CCCO2)cc1 (stereo not given),-39%,20%,5%,18%,-22%,?
O=C(NCCc1ccccc1)C1CCC(CNS(=O)(=O)c2ccc(F)cc2)CC1 (stereo not given),3%,64%,/,5%,-17%,25%
CCN(CC)C(=O)CSC1=C(C#N)C(c2cccs2)C=C(C)N1 (stereo not given),16%,17%,11%,50µM*,56µM*,10µM*
SMILES,BAZ2B block,HP1b binding inh,L3MBTL1 block,Sfp inh,JMJD2A Tudor inh,G9a block
COc1ccccc1CN1CCNC(=O)C1CC(=O)NC1CCCCCC1 (stereo not given),-26%,34%,/,10%,-16%,16µM*
Cc1ccc2c(c1)c1c(c(=O)n(-c3ccccc3)c(=O)n1CC(=O)N1CCCC1)n2C,3%,38%,/,/,-2%,3%[59 µM]
COc1ccc2oc(-c3ccco3)cc(=O)c2c1,-18%,63%,35%[11.4 µM],?,3%[11.4 µM],45µM*
N[C@H](C(=O)O)c1cccc(O)c1,/,/,/,45µM*!,/,39%[59 µM]
Cc1cccc(NC(=O)CN2C(=O)N/C(=C/c3cc(C)n(C)c3C)C2=O)c1,?,18%,-37%,12%,-28%,56µM*
C[C@@H]1C=C[C@](Cc2ccccc2)(C(=O)NCCc2c[nH]c3ccccc23)N1C(=O)c1ccccc1,?,-16%,-7%,17%,?,50µM*
Cc1cc(C)c(S(=O)(=O)N(CC(=O)O)CC(=O)O)c(C)c1,14%,13%,/,-20%,?,22µM*
Oc1ccc2ccccc2c1SSc1c(O)ccc2ccccc12,/,/,/,/,/,6.7µM*
COC(=O)c1c(-c2cccs2)csc1NC(=O)c1ccc(C(C)C)cc1,-1%,-12%,/,/,0%,2.8µM*
S=C(c1ccc(-c2cccc(Cl)c2)o1)N1CCCCC1,32µM*,?,/,-43%,28µM*,11µM*
O=C1C=C(Nc2ccc(O)cc2)CC(c2ccco2)C1 (stereo not given),-4%,3%,?,9%,-33%,?
Cc1cccc(NC(=S)N/C(=N/S(=O)(=O)c2ccccc2)c2ccccc2)c1,-21%,-17%,/,?,-18%,?
CC(=O)N/C(=C\c1ccccc1)C(=O)NC(C)C(=O)O (stereo not given),-21%,20%,1%,12%,-2%,56µM*
Fc1ccccc1COc1ccc(Br)cc1CNCC1CCCO1 (stereo not given),?,43%,8%,?,-5%,/
CCOCCCNCC(=O)Nc1ccccc1N1CCOCC1,35µM*,?,5%,-25%,4µM*,11µM*
CCN(c1cccc2ccccc12)S(=O)(=O)c1cccs1,/,24%,-7%,/,6%,/
CCOc1cccc(C(=O)NC2=NCCS2)c1,16%,44%,43%,7%,-13%,/
COC(=O)c1c(-c2cccs2)csc1NC(=O)COc1ccc(C)cc1,-13%,-7%,/,/,-2%,?

# Screening data: PubChem BioAssay, National Center for Advancing Translational Sciences (NCATS)
